# Screening results: PubChem BioAssay, several laboratories
# Sampled rows, rich in hits. Any-hit rate of the full collection: about 2.3%.
# MCL1 BIM primary – disrupts human MCL1 binding to BIM-BH3 peptide; inhibition, % at 10.9 µM; 320,000 tested, 0.68% active; GST-MCL1 / FITC-Bim-BH3 fluorescence polarization; AID 2057; Q07820;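 active = inhibition above the mean inhibition of all tested compounds plus 3 SD, set per campaign, cut at about 40% in these data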;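 note: higher means more loss of mP so more displacement of Bim peptide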
# Mcl1-Noxa inh – Mcl-1/Noxa interaction inhibition. TR-FRET Mcl-1/Noxa peptide binding, 2 h. AID 1022. Q07820. 220,000 tested, 1.5% active. inhibition, % at 21.7 µM;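 active = compounds that cut the protein-peptide binding signal by more than 50% relative to plate controls in a single-dose test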;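 note: His-tagged Mcl-1 with rhodamine Noxa BH3 peptide and terbium anti-His antibody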
# Bcl-xL primary – Bcl-xL (human) inhibition; Q07817; GST-Bcl-xL / FITC-Bim BH3 peptide fluorescence polarization; inhibition, % at 10.9 µM; 320,000 tested, 0.7% active; AID 2129;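 active = inhibition above the mean of all tested compounds plus 3 SD, cutoff set per campaign, cut at about 30% in these data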;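 note: inhibitors lower millipolarization by displacing the labeled peptide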
# Mcl-1 Bim block – inhibitors of Bim-Mcl-1 interaction, human; Q07820; Bead-based flow cytometry, Bim peptide-Mcl-1 binding; inhibition, % at 10 µM; 190,000 tested, 0.1% active; AID 1009; in the data active = inhibition above about 40%
# Mcl1-Bid inh – Mcl-1/Bid interaction inhibition; Q07820; TR-FRET Mcl-1/Bid-Dy647 peptide binding, 1536-well; inhibition, % at 21.7 µM; 220,000 tested, 0.97% active;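 active = compounds that cut the binding signal by more than half at the single screening dose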;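 note: His-tagged Mcl-1 with europium anti-His antibody binding Bid BH3 peptide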
# GLD-1 RNA inh – GLD-1-TGE RNA interaction inhibition (C. elegans). Q17339. purified GLD-1 + fluorescein TGE RNA, fluorescence polarization. inhibition, % at 5.96 µM. 320,000 tested, 0.44% active. AID 2280;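 active = percent inhibition above a per-plate cutoff, the plate mean of test compounds plus 3 SD, cut at about 30% in these data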
# Target sequence (Q17339 whole entry, looked up): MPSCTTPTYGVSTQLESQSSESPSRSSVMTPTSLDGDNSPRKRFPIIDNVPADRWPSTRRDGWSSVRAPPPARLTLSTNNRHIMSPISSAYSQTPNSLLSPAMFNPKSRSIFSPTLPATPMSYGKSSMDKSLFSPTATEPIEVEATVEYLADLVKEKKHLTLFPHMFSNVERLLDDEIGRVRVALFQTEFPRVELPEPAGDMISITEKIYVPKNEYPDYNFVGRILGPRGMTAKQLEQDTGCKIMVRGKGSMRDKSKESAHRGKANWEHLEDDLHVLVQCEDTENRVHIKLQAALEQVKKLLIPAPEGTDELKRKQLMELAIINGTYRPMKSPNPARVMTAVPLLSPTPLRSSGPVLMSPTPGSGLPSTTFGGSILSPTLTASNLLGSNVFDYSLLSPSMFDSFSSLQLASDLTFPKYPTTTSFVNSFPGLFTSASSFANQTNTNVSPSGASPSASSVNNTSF
# Bcl-xL conf – counter-screen for MCL1 inhibitors: confirmation of human Bcl-xL inhibitors | shares compounds with MCL1 BIM primary | GST-Bcl-xL / FITC-Bim BH3 peptide FP binding | inhibition, % at 10.9 µM | 1,700 tested, 54% active | AID 2166;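 active = inhibition above a cutoff equal to the mean inhibition of all tested compounds plus 3 SD, cut at about 30% in these data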
# MCL1 inh confirm – MCL1-BIM-BH3 interaction inhibition, confirmation; shares compounds with MCL1 BIM primary; GST-MCL1 / FITC-Bim-BH3 fluorescence polarization; inhibition, % at 10.9 µM; 1,700 tested, 61% active;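 active = inhibition above the average of all tested compounds plus 3 SD, cut at about 40% in these data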
# Numbers stand for hits; n = inactive; x = not tested or not shown; + = active, no number.
SMILES,MCL1 BIM primary,Mcl1-Noxa inh,Bcl-xL primary,Mcl-1 Bim block,Mcl1-Bid inh,GLD-1 RNA inh,Bcl-xL conf,MCL1 inh confirm
CCOC(=O)C1CCN(C(=O)c2cc3cc(C)ccc3[nH]2)CC1,n,x,n,x,x,n,x,x
O=[N+]([O-])c1ccc(CNCc2cc(Cl)ccc2O)cc1,n,x,n,x,x,n,x,x
CCCCC1=CC2=C(c3ccco3)C(=O)C(C)(OC(=O)c3ccc(OC)cc3)C(=O)C2=CN1CCN1CCOCC1 (stereo unspecified),93,n,72,x,n,41,n,n
COc1ccccc1NC(=O)COC(=O)c1ccc(S(=O)(=O)NCc2ccco2)cc1,n,n,n,n,n,n,x,x
COc1cccc(CNC(=O)COC(=O)/C(C#N)=C/c2ccc(N(C)C)cc2)c1,136,x,117,x,x,123,89,116
N#C/C(=C\c1ccc(O)c(O)c1)C(=O)Nc1cccc2ncccc12,71,x,n,x,x,n,33,69
CCOC(=O)c1c(=O)n(O)c2ccc(OC)cc2[n+]1[O-],188,n,159,n,n,176,45,60
Cc1ccc2c(c1)CCCN2CC(=O)N(C)c1c(N)n(Cc2ccccc2)c(=O)[nH]c1=O,141,x,122,x,x,n,132,147
CC1CCC(NC(=O)c2cc(S(=O)(=O)N3CCCCC3)ccc2N2CCOCC2)CC1 (stereo unspecified),n,x,n,x,x,n,x,x
CCCCOC(=O)c1ccc(NC(=O)C(=O)NCCN(C)C)cc1,n,n,n,x,n,n,x,x
Oc1ccc(-c2cn3c(n2)SCC3)cc1O,60.0,95.2,n,n,n,n,30.4,54.9
N#C/C(=C(/O)c1ccc([N+](=O)[O-])cc1)c1nc2ccccc2[nH]1,n,n,n,x,n,n,x,x
N#Cc1c(NC(=O)CSc2nnc(-c3ccco3)n2-c2ccccc2)sc2c1CCC2,n,n,n,n,n,n,x,x
Cc1cc[n+](-c2[nH]c(=O)sc2/C=N/NC([S-])=Nc2ccccc2)cc1C,163,n,129,n,n,131,104,149
Cc1cc(C)c2sc(NC(=O)C3CC3)nc2c1,n,x,n,x,x,n,x,x
Cc1ccccc1-n1c(C)cc(/C=N/Nc2ccc([N+](=O)[O-])cn2)c1C,n,n,n,n,n,n,x,x
CC(=O)c1cc(-c2ccccc2)n(CC(=O)N2CCN(C3CCCC3)CC2)c1C,55,n,45,n,n,n,n,n
O=C(Nc1ccc(C(=O)NCCCN2CCN(c3ccccc3)CC2)cc1)C1=CSCCO1,n,x,n,x,x,n,x,x
O=C(Cn1ncc(Cl)c(Cl)c1=O)Nc1ccc2c(c1)OCO2,n,x,n,x,x,n,x,x
CC(=O)N1CCN(c2nc(CC(C)C)c3c(c2C#N)CCC3)CC1,+,n,166,n,n,157,n,n
O=C1NC(=S)SC1=C1CCCC1,44,n,n,n,n,n,n,60
CSc1ccc(C2Nc3cccc4cccc(c34)N2)cc1,n,x,n,x,x,n,x,x
Cc1oc2ccc(O)cc2c1C(=O)c1ccccc1,n,x,n,x,x,n,x,x
Cc1c2cc(O)c(=O)cc-2oc2cc(O)c(O)cc12,x,x,107,x,x,185,114,x
Cc1ccc(S(=O)(=O)c2nc(Cc3ccccc3)oc2N2CCOCC2)cc1,58,x,n,x,x,n,n,79
CCCCC1=CC2=C(c3ccco3)C(=O)C(C)(OC(=O)c3ccc(OC)cc3)C(=O)C2=CN1CCCN(CC)CC (stereo unspecified),53,n,49,x,n,34,158,+
CCOc1cc(C2C3=C(CCCC3=O)N(C)C3=C2C(=O)CCC3)cc(Cl)c1O,49.6,n,n,n,n,n,n,n
